# NPSR antagonist = neuropeptide S receptor (human) antagonism, cAMP | Q6W5P4 | CHO-NPSR cells, cAMP TR-FRET, antagonist mode | Potency, µM (top dose mostly 38.3 µM), without a hit: at the highest dose activity change, negative = inhibition, usual class: inhibitors | 1% of 220,000 active; further: potency means the concentration at half of the fitted maximal effect; nearly all actives have a fitted effect of over 50% in size
# KDM4E inh = JMJD2E (human) inhibition. 1.6% of 230,000 active. JMJD2E catalytic domain, FDH-coupled NADH fluorescence (FDH is formaldehyde dehydrogenase). Potency, µM (series often up to 57.1 µM), for inactives: at the top dose activity change, negative = inhibition, hits mostly inhibitors; active means well fitted inhibition curve with a large enough effect, not every such curve was filed as active; inconclusive means small, poorly fitted or top-dose-only effect, or another doubt; inactive means no such curve, though single readings can be large or run the other way;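 further: potency means the concentration at half of the fitted maximal effect; 0% = wells with enzyme and -100% = buffer wells without enzyme; nearly all actives have a fitted effect of over 50% in size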
# Target sequence (B2RXH2 1-337 limits assumed): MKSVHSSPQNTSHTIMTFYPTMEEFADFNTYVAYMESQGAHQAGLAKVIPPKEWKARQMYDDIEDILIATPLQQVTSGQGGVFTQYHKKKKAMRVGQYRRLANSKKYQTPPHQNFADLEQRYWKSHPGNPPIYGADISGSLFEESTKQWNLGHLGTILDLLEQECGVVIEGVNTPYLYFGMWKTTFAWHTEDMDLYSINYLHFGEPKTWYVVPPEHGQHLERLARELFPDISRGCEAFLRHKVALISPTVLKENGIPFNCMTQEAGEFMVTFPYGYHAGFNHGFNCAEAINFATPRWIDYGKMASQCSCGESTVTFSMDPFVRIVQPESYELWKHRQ
# FBPA coupling cs = counter-screen for Giardia aldolase inhibitors: coupling enzyme system | coupling enzyme system counterscreen, AmpLite Red fluorescence | activity change, negative = inhibition, % at 58.2 µM, hits read low | 0.67% of 290,000 active; in the data active means activity change below about -30%
#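 Counterscreen lacking aldolase: glyceraldehyde-3-phosphate coupling-enzyme reagent preincubated 10 min at RT with compound (at 57.5 uM final), then substrate/coupling system with AmpLite Red added; fluorescence read at 525/598 nm after 20 min RT.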
# GoLoco inh red = blocks human Gai1 binding to RGS12 GoLoco peptide, red readout; P63096; Gai1:RGS12 GoLoco peptide FP, rhodamine, 10 min; Potency, µM (doses to about 61.6 µM), inactives show top-dose activity, negative = inhibition, usual class: inhibitors; 0.44% of 230,000 active; AID 880; active means well fitted inhibition curve with a large enough effect, not every such curve was filed as active; inactive means no such curve, though single readings can be large or run the other way; further: potency means the concentration at half of the fitted maximal effect; nearly all actives have a fitted effect of over 30% in size
# ALDH1A1 inh = inhibitors of human aldehyde dehydrogenase 1A1 | P00352 | Purified ALDH1A1, NADH fluorescence, propionaldehyde substrate | Potency, µM (doses to about 75.3 µM), inactives show at the highest dose activity, negative = inhibition, hits mostly inhibitors | 7.3% of 220,000 active; active means well fitted inhibition curve with a large enough effect, not every such curve was filed as active; inconclusive means small, poorly fitted or top-dose-only effect, or another doubt; inactive means no such curve, though single readings can be large or run the other way;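 further: potency means the concentration at half of the fitted maximal effect; plate controls were no enzyme wells and a reference inhibitor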
# Sfp inh = blocks B. subtilis Sfp PPTase activity; AID 1490; Biochemical Sfp PPTase activity, qHTS; Potency, µM, for the others: largest response in the series, negative = inhibition, most hits filed as inhibitors; 3.5% of 310,000 active;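 further: the enzyme is Sfp with the accession as filed and its product quenches rhodamine fluorescence; potency means the concentration at half of the fitted maximal effect; 0% = enzyme reaction without inhibitor and -100% = no enzyme wells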
#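 Fluorescence-quenching assay with 15 nM Sfp, 5 uM rhodamine-CoA and 12.5 uM BHQ-2-labelled ybbR peptide in pH 7.6 Hepes/MgCl2 buffer. Enzyme was pre-incubated with compound for 15 min at room temperature. Rate was taken from the 30-min fluorescence change (525/598 nm).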
# * hit, by the source's call; ? = inconclusive; nt = no result shown; ! = repeats disagree; [ ] = remark or other dose. Rows were chosen to be rich in hits. Some 8.5% of all compounds tested hit in one or more screens of this group. Unless noted, the call rests on the fitted dose curve; in most records, active means well fitted curve in the direction sought with a large enough effect; inconclusive means small, poorly fitted or top-dose-only effect, or another doubt; inactive means no such curve, though single readings can be large; an effect the other way counts as inactive or inconclusive. Unless noted, on the % scale 0 is the no-effect control and ±100 the full control effect.
SMILES,NPSR antagonist,KDM4E inh,FBPA coupling cs,GoLoco inh red,ALDH1A1 inh,Sfp inh
O=C(Nc1ccc(N2CCCCC2)c(Cl)c1)c1ccc(N2CCOCC2)c([N+](=O)[O-])c1,-13%[46.1 µM],-2%,-4,8%,8.9µM*,6%
O=C(N/N=C\c1ccccn1)c1ccccc1O,-25%,?,0,18%,11%,?
COC(=O)C1=C(C)N=C2SC(C)C(=O)N2C1c1ccc(C(=O)OC)cc1 (stereo not drawn),?,-3%,-1,14%,?,34%
Nc1ccc2ncccc2c1,13%[46.1 µM],?,-39*,68%,?,?
O=C(NC1CCS(=O)(=O)C1)c1ccc(S(=O)(=O)N2CCCCC2)cc1 (stereo not drawn),-27%,7%,-1,-4%,25µM*,8%
CC1(C)CC(=O)C(C(c2ccncc2)C2C(=O)CC(C)(C)CC2=O)C(=O)C1,-2%[46.1 µM],-15%,1,-3%,-8%,4%
CCOC(=O)CSC1=NC(=O)/C(=C/c2ccc(OC)cc2)S1,-56%,6%,4,-2%,?,18µM*
O=C(O)c1ccc(C(=O)O)c(C(=O)c2ccc(NC(=O)c3ccccc3)cc2)c1,nt,nt,9,nt,nt,9%
ONC(=Nc1cccc(C(F)(F)F)c1)c1cccnc1,-11%,1%,1,10%,10%,13%
O=C1CCN1C1(C(=O)NC2CCCCC2)CCCC1,14%,3%,2,4%,15%,14%
O=C(CC(=O)N/N=C/c1ccccc1)NCc1ccccc1,-2%,7%,-40*,9%,-1%,22%
CCc1nc(SCC(=O)N2CCC(C)CC2)c2c(=O)n(C)c(=O)n(C)c2n1,-4%[46.1 µM],9%,4,2%,11µM*,-27%
CCOC(=O)c1cncc(O)c1,54%,3%,-1,-5%,nt,8%
CCCN1C(=O)/C(=c2\sc3nc(=O)c(Cc4ccc(C)cc4)nn3c2=O)c2ccccc21,-21%,-2%,2,-12%,6.3µM*,20µM*
O=c1[nH]c2c(s1)C(c1ccc(O)cc1)C1C3CCC(C3)C1S2 (stereo not drawn),10µM*,-9%,-1,-1%,11µM*,50µM*
NC(=S)Cc1nc(-c2ccccc2)cs1,21%,-1%,0,42%,3.2µM*,56µM*
NNC(=O)c1sc2cc(C(F)(F)F)cnc2c1-c1cccs1,-8%,67%,-1,1%,0.2µM*,7%
CC(=O)Nc1ccc(NC(=O)C(C)OC(=O)/C=C/c2cccs2)cc1 (stereo not drawn),-12%,3%,0,-6%,-16%,6%
CCN1CCN(C(=O)Nc2cc(Cl)ccc2OC)CC1,8%,9%,-1,5%,6%,20%
CCCCN1C(=O)C(O)=C(C(C)=O)C1c1ccccc1 (stereo not drawn),-5%[46.1 µM],-18%,-12,3%,-7%,6%
CC(C)Sc1nnc(NC(=O)CCc2ccccc2)s1,1%,-23%,1,-3%,-1%,4%
COC(=O)c1ccccc1NC(=O)CN1C(=O)c2ccccc2S1(=O)=O,-12%[46.1 µM],2%,3,4%,25µM*,11%
Cc1cccc(C(=O)NC2CCN(S(=O)(=O)c3ccc(F)cc3)CC2)c1,nt,nt,-2,nt,nt,13%
Cc1ccc(NC(=O)CNCc2cccs2)cc1Br,nt,nt,2,nt,nt,-18%
COCCNC(=O)C1CC(=O)N(c2ccc(OC)cc2)C1c1ccc(OC)cc1 (stereo not drawn),19%,8%,1,3%,-2%,0%
SMILES,NPSR antagonist,KDM4E inh,FBPA coupling cs,GoLoco inh red,ALDH1A1 inh,Sfp inh
CCOc1cccc(=O)c2c(C)n(CC(=O)c3ccccc3)c(C)c12,14%,-5%,-3,131%,8.9µM*,-24%
CCOC(=O)c1ccc(NC(=O)Cn2nnc(-c3ccccc3F)n2)cc1,-1%,10%,2,-13%,5%,-3%
Fc1ccc(-[n+]2nc(Nc3ccccc3)sc2-c2c3ccccc3cc3ccccc23)cc1,nt,nt,-31*,nt,nt,45µM*
CCOC(=O)CC(=O)N/N=C/c1c(N)n(C)c(=O)n(C)c1=O,35%,1%,-1,-2%,-8%,8%
COc1cccc(COCCN2CCN(S(=O)(=O)c3ccccc3)CCC2=O)c1,nt,nt,4,nt,nt,10%
CCOc1cc(C(=O)N2CCCN(C)CC2)cc(OCC)c1OCC,nt,nt,-3,nt,nt,6%
O=C(CSC(=S)N1CCCCC1)Nc1ncc2c(n1)CC(c1ccco1)CC2=O (stereo not drawn),11%,0%,12,8%,4µM*,-14%
CC1=C(C)/C(=N\OS(=O)(=O)c2ccc(C)cc2)C=CC1=O,?,-3%,-85*,-6%,?,32µM*
